# Laboratory results reported in PubChem BioAssay AID485346 (Sanford-Burnham Center for Chemical Genomics, 2010).
# Screen size: about 330,000 compounds; about 10,000 (3%) were called active.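 Rule for the calls: active = inhibition of at least 50% at 8 µM in the primary screen; inactive = the rest.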 The list comes from a sample in which actives are over-represented; it also holds similar structures and randomly drawn compounds.
# Target: Protein Mdm4 (Homo sapiens) + E3 ubiquitin-protein ligase Mdm2 (Homo sapiens) (UniProt O15151+Q00987)
# Sequence (O15151 whole entry, looked up): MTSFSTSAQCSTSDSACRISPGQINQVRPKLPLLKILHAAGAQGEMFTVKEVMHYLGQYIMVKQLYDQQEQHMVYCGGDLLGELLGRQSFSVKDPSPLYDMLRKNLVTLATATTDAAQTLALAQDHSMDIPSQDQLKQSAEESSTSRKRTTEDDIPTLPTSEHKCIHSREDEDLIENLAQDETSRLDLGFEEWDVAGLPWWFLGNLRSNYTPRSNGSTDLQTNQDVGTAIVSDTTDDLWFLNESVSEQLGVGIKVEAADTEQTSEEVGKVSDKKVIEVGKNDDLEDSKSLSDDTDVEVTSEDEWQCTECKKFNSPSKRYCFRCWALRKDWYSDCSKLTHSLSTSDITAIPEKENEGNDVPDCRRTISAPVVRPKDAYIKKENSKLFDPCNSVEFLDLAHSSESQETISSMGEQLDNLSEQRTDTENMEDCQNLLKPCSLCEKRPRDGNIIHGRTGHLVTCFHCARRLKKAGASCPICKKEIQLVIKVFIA
# Sequence (Q00987 whole entry, looked up): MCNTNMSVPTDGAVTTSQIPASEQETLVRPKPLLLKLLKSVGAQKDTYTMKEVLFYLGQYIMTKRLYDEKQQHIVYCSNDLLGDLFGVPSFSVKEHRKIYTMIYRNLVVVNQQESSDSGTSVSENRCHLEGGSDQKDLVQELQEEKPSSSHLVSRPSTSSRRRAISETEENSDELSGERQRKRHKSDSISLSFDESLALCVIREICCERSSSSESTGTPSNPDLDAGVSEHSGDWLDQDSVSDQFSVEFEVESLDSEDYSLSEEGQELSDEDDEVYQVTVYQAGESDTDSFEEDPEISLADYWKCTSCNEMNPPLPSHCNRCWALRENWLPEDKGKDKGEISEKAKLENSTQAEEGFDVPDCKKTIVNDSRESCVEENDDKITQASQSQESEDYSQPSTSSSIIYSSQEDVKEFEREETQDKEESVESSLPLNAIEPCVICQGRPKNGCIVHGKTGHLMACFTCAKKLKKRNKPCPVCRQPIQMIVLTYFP
# Assay: inhibitors of human Mdm2-MdmX association, primary screen, cell-based, luminescence, split luciferase, SaOS-2, uHTS (AID 485346)
# Conditions: SaOS-2 split-luciferase Mdm2/MdmX complementation, at 8 µM, active compounds read high
row,Structure (SMILES),inhibition
1,CCOC(=O)C(C)n1nc(-c2ccccc2)c2ccccc2c1=O (stereo not drawn),7.24% (inactive)
2,CC(NC(=O)c1ccco1)C(=O)Nc1nc(-c2ccccn2)cs1 (stereo not drawn),21.9% (inactive)
3,CCN(c1ccccc1)S(=O)(=O)c1ccc(C(=O)Nc2nccs2)cc1,-12.4% (inactive)
4,COc1cccc(NC(=O)N2CCC(NC(=O)C(Cc3cccc(C)c3)NC(C)=O)CC2)c1 (stereo not drawn),2.34% (inactive)
5,Cc1ccc(-c2csc(NC(=O)Cn3[nH]c(=O)c4ccccc4c3=O)n2)cc1,31.2% (inactive)
6,Cc1cccc(-[n+]2c(-c3cccc(Br)c3)[nH]c3nc4ccccc4nc32)c1,42.8% (inactive)
7,COc1cc2c(cc1OC)CN(C(=O)c1ccc(S(=O)(=O)N3CCCCCC3)cc1)CC2,11% (inactive)
8,Cc1cccc(-n2c(C)cc(/C=N\NC(=O)c3cccs3)c2C)c1,67.2% (active)
9,CCOc1ccccc1N1CCN(C(=O)COc2ccc3c(C)cc(=O)oc3c2)CC1,18.6% (inactive)
10,CCOc1ccc(CN2CCN(Cc3c[nH]c4ccccc34)CC2)cc1,20.2% (inactive)
11,COc1cc(/C=N/NC(=O)c2cc(-c3ccccc3C)nc3ccccc23)cc(OC)c1O,-4.47% (inactive)
12,Nc1nonc1-c1nc2ccccc2n1Cc1ccc(F)cc1,53.7% (active)
13,COc1ccc(CNC(=O)c2ccc3oc(C(C)C)nc3c2)cc1,-34.8% (inactive)
14,COc1c(N2CCN(C(=S)Nc3ccccc3F)C(C)C2)c(F)cc2c(=O)c(C(=O)O)cn(C3CC3)c12 (stereo not drawn),-14.1% (inactive)
15,Cc1nc(NC(=O)c2cccc(Cl)c2)sc1-c1csc(Nc2cccc(Cl)c2)n1,-2.75% (inactive)
16,CCOc1ccc2c(c1)c(=O)c(S(=O)(=O)c1ccc(C)cc1)cn2CC,5.7% (inactive)
17,COc1ccc(NC(=O)CN(C)C(=O)c2cc(-c3ccc(C)o3)nc3ccccc23)cc1,30.3% (inactive)
18,COc1ccc(C(=O)NC(C)Cn2nc(C)cc2C)cc1OC1CCN(C(C)=O)CC1 (stereo not drawn),2.18% (inactive)
19,Nc1nc(NC(=O)/C=C/c2ccc(F)cc2)nn1-c1ccccc1,36.3% (inactive)
20,Cc1nc(Nc2ccc3c(c2)OCCO3)c2nnn(Cc3ccccc3Cl)c2n1,32.4% (inactive)

row,Structure (SMILES),inhibition
1,COCc1cc(C)n(CC(=O)NCC2CCCO2)c(=O)c1C#N (stereo not drawn),-12.8% (inactive)
2,Cc1ccccc1-c1ccc(Nc2ccc(C(=O)N3CCOCC3)cc2)nn1,0.851% (inactive)
3,CC(Nc1nc(N2CCOCC2)nc2ccccc12)c1ccccc1 (stereo not drawn),-0.119% (inactive)
4,Cc1ccc(Cc2cnc(NC(=O)/C(C#N)=C/c3ccc(-c4cccc([N+](=O)[O-])c4)o3)s2)cc1,97.9% (active)
5,Cc1ccoc1C(=O)Nc1cccc(Oc2ccccc2)c1,-66.5% (inactive)
6,Cc1cccc(C(=O)OC(C)C(=O)NC2CCCc3ccccc32)c1O (stereo not drawn),28.3% (inactive)
7,Cc1c(C=O)c2ccccn2c1C(=O)c1ccncc1,22.9% (inactive)
8,COc1ccc(C(=O)Cc2cnn(-c3ccccc3)c2)c(O)c1,-156% (inactive)
9,COc1ccc(-c2cc(C(=O)N(C)CC(=O)Nc3ccccc3Cl)c3ccccc3n2)cc1OC,54.1% (active)
10,C/C(=N\N(C)C)c1ccc(OCCOc2ccc([N+](=O)[O-])cc2)cc1,-8.83% (inactive)
11,Cc1n[nH]c(=O)nc1N/N=C/c1cccs1,-4.56% (inactive)
12,O=C(CC1C(=O)NCCN1CC(c1ccccc1)c1ccccc1)NCC1CCOCC1 (stereo not drawn),15.7% (inactive)
13,CCOc1ccc2nc(N(CCCN(C)C)C(=O)c3ccc(C(=O)c4ccccc4)cc3)sc2c1,48.2% (inactive)
14,O=C1/C(=C\Nc2ccccc2)CCN1c1ncccn1,-11.4% (inactive)
15,O=C(CNS(=O)(=O)c1ccc2c(c1)OCCCO2)N1CCN(c2ccc(F)cc2)CC1,7.54% (inactive)
16,NC(=O)c1nsc(C(=O)N(CCCN2CCOCC2)C(C(=O)NC2CCCCC2)c2ccc(Cl)cc2)c1N (stereo not drawn),-0.899% (inactive)
17,COC(=O)CSC1=C(C#N)C(c2ccccc2OC)C(C(=O)OC)C(=O)N1 (stereo not drawn),15.2% (inactive)
18,CC(C)c1ccc(NC(=O)C2CCCN(S(=O)(=O)c3cccnc3)C2)cc1 (stereo not drawn),20.9% (inactive)
19,O=C(CCCn1c(=O)[nH]c2cc(Cl)ccc2c1=O)NCCN1CCN(c2ccccc2)CC1,9.17% (inactive)
20,Cc1cc(C(=O)N/N=C\C(Br)=C\c2ccccc2)c(C)o1,-18.5% (inactive)

row,Structure (SMILES),inhibition
1,Cc1ccc(NC(=O)Nc2ccccc2)c(Br)c1,-41.3% (inactive)
2,N#CC1=C(N)Oc2cc(O)ccc2C1C1CCCCC1 (stereo not drawn),64.7% (active)
3,O=C(CSc1nc2ccccc2c(=O)[nH]1)Nc1nc(-c2ccc(Br)cc2)cs1,75.5% (active)
4,CC(=O)OCCC(C)C,9.67% (inactive)
5,O=[N+]([O-])c1ccccc1S(=O)(=O)Nc1cccc2cccnc12,94.5% (active)
6,COCn1c(C(O)c2ccccc2)cc2ccccc21 (stereo not drawn),-4.01% (inactive)
7,COc1ccc2sc(-c3ccccc3OC)c(-c3ccc(OCCN4CCCC4)cc3)c2c1,73.2% (active)
8,O=C(N/N=C/c1ccc(Cl)cc1)c1nc2ccc([N+](=O)[O-])cc2c(=O)[nH]1,6.69% (inactive)
9,O=C(Nc1ccc(C(F)(F)F)cc1)c1cccc(-n2cnnn2)c1,-13.9% (inactive)
10,Cc1cnc(C(=O)OCC(=O)Nc2ccc(Cl)cc2Cl)cn1,21.4% (inactive)
11,CC(=O)Nc1ccc(S(=O)(=O)Nc2nc3n(n2)C(c2ccccc2)CC(=O)N3)cc1 (stereo not drawn),12.5% (inactive)
12,CCOC(=O)N1CCN(C(=O)C(=O)Nc2sc3c(c2C#N)CC(C)(C)OC3)CC1,13.5% (inactive)
13,COc1ccc(-c2n[nH]c(C)c2-c2ccc(OC)c(OC)c2)c(O)c1,62.5% (active)
14,CC(Sc1ccccc1F)C(=O)Nc1cccc(S(=O)(=O)N2CCOCC2)c1 (stereo not drawn),8.39% (inactive)
15,O=C(NC(Nc1nc2ccc([N+](=O)[O-])cc2s1)(C(F)(F)F)C(F)(F)F)c1ccccc1,99.3% (active)
16,COc1ccc(C2CC(c3cccs3)=NN2c2ccc(F)cc2)cc1OC (stereo not drawn),-3.01% (inactive)
17,CCOC(=O)c1cnn(Cc2ccccc2Cl)c1N,-23.4% (inactive)
18,CC1C(=O)N(Cc2ccccc2)c2ccccc2N1C(=O)c1ccccc1 (stereo not drawn),4.7% (inactive)
